Results as given in paper doi:10.1101/2024.03.05.583629.

What follows are sequences tested against pT7_6His-AlfaTag-HOXD13 (human, UniProt P35453 263-343) (assay: PADIT-seq). Conditions: dsDNA, one strand shown.
Sequence of pT7_6His-AlfaTag-HOXD13 (P35453 263-343): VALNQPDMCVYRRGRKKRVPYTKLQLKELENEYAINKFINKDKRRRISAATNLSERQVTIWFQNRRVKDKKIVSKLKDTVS

Point of comparison: “CTCGAGGATATCAAGATCTGGCCTCGGCACTTTAAAAGGAACCTCTAGCTAGCCGACTCACTATAGGGATAATCGCCCTGAGCAAAGACC”, binding signal 2.07 ± 0.0674 log2FC. Against it:
- CTCGAGGATATCAAGATCTGGCCTCGGCCGCAGTCGCGGAACCTCTAGCTAGCCGACTCACTATAGGGATAATCGCCCTGAGCAAAGACC — lower, -1.09 ± 0.145 log2FC
- CTCGAGGATATCAAGATCTGGCCTCGGCAAGCTAAAAGGAACCTCTAGCTAGCCGACTCACTATAGGGATAATCGCCCTGAGCAAAGACC — lower, -0.784 ± 0.107 log2FC
- CTCGAGGATATCAAGATCTGGCCTCGGCTTTTTACTAGGAACCTCTAGCTAGCCGACTCACTATAGGGATAATCGCCCTGAGCAAAGACC — higher, 3.21 ± 0.0865 log2FC
- CTCGAGGATATCAAGATCTGGCCTCGGCCTTTTATGTGGAACCTCTAGCTAGCCGACTCACTATAGGGATAATCGCCCTGAGCAAAGACC — higher, 2.69 ± 0.0743 log2FC
- CTCGAGGATATCAAGATCTGGCCTCGGCGGTTTAAAAGGAACCTCTAGCTAGCCGACTCACTATAGGGATAATCGCCCTGAGCAAAGACC — within error, 1.97 ± 0.078 log2FC
- CTCGAGGATATCAAGATCTGGCCTCGGCCTTCCACGCGGAACCTCTAGCTAGCCGACTCACTATAGGGATAATCGCCCTGAGCAAAGACC — lower, -1.1 ± 0.121 log2FC
- CTCGAGGATATCAAGATCTGGCCTCGGCTAAATAAAAGGAACCTCTAGCTAGCCGACTCACTATAGGGATAATCGCCCTGAGCAAAGACC — lower, 1.68 ± 0.0988 log2FC
- CTCGAGGATATCAAGATCTGGCCTCGGCCCGATAAAAGGAACCTCTAGCTAGCCGACTCACTATAGGGATAATCGCCCTGAGCAAAGACC — lower, 1.27 ± 0.0909 log2FC
- CTCGAGGATATCAAGATCTGGCCTCGGCTCACCACGCGGAACCTCTAGCTAGCCGACTCACTATAGGGATAATCGCCCTGAGCAAAGACC — lower, -1.05 ± 0.123 log2FC
- CTCGAGGATATCAAGATCTGGCCTCGGCTTTTTATAGGGAACCTCTAGCTAGCCGACTCACTATAGGGATAATCGCCCTGAGCAAAGACC — higher, 3.37 ± 0.0926 log2FC
- CTCGAGGATATCAAGATCTGGCCTCGGCCTGCTAAAAGGAACCTCTAGCTAGCCGACTCACTATAGGGATAATCGCCCTGAGCAAAGACC — lower, 0.179 ± 0.113 log2FC
- CTCGAGGATATCAAGATCTGGCCTCGGCCTTTTAGTCGGAACCTCTAGCTAGCCGACTCACTATAGGGATAATCGCCCTGAGCAAAGACC — lower, -0.369 ± 0.0988 log2FC
- CTCGAGGATATCAAGATCTGGCCTCGGCCGGGTAAAAGGAACCTCTAGCTAGCCGACTCACTATAGGGATAATCGCCCTGAGCAAAGACC — lower, -0.304 ± 0.0906 log2FC
- CTCGAGGATATCAAGATCTGGCCTCGGCTTTTTAGCCGGAACCTCTAGCTAGCCGACTCACTATAGGGATAATCGCCCTGAGCAAAGACC — lower, -0.442 ± 0.12 log2FC
- CTCGAGGATATCAAGATCTGGCCTCGGCCTTTTATCAGGAACCTCTAGCTAGCCGACTCACTATAGGGATAATCGCCCTGAGCAAAGACC — within error, 2.19 ± 0.0738 log2FC
- CTCGAGGATATCAAGATCTGGCCTCGGCATTTTAGACGGAACCTCTAGCTAGCCGACTCACTATAGGGATAATCGCCCTGAGCAAAGACC — lower, -0.141 ± 0.116 log2FC
- CTCGAGGATATCAAGATCTGGCCTCGGCTTTTTAGGTGGAACCTCTAGCTAGCCGACTCACTATAGGGATAATCGCCCTGAGCAAAGACC — lower, -0.0749 ± 0.107 log2FC
- CTCGAGGATATCAAGATCTGGCCTCGGCTGGTTAAAAGGAACCTCTAGCTAGCCGACTCACTATAGGGATAATCGCCCTGAGCAAAGACC — lower, 1.48 ± 0.0798 log2FC
- CTCGAGGATATCAAGATCTGGCCTCGGCTTTTTATATGGAACCTCTAGCTAGCCGACTCACTATAGGGATAATCGCCCTGAGCAAAGACC — higher, 3.25 ± 0.0873 log2FC
- CTCGAGGATATCAAGATCTGGCCTCGGCGGCATAAAAGGAACCTCTAGCTAGCCGACTCACTATAGGGATAATCGCCCTGAGCAAAGACC — lower, 0.675 ± 0.0684 log2FC
- CTCGAGGATATCAAGATCTGGCCTCGGCTATATAAAAGGAACCTCTAGCTAGCCGACTCACTATAGGGATAATCGCCCTGAGCAAAGACC — higher, 2.63 ± 0.0902 log2FC
- CTCGAGGATATCAAGATCTGGCCTCGGCGGACTAAAAGGAACCTCTAGCTAGCCGACTCACTATAGGGATAATCGCCCTGAGCAAAGACC — lower, -0.896 ± 0.106 log2FC
- CTCGAGGATATCAAGATCTGGCCTCGGCCAGTTAAAAGGAACCTCTAGCTAGCCGACTCACTATAGGGATAATCGCCCTGAGCAAAGACC — within error, 2 ± 0.0881 log2FC
- CTCGAGGATATCAAGATCTGGCCTCGGCAGGGTAAAAGGAACCTCTAGCTAGCCGACTCACTATAGGGATAATCGCCCTGAGCAAAGACC — lower, -0.13 ± 0.081 log2FC
- CTCGAGGATATCAAGATCTGGCCTCGGCCGTGTAAAAGGAACCTCTAGCTAGCCGACTCACTATAGGGATAATCGCCCTGAGCAAAGACC — lower, 1.58 ± 0.0857 log2FC
- CTCGAGGATATCAAGATCTGGCCTCGGCTTACCACGCGGAACCTCTAGCTAGCCGACTCACTATAGGGATAATCGCCCTGAGCAAAGACC — lower, -1.03 ± 0.114 log2FC
- CTCGAGGATATCAAGATCTGGCCTCGGCGTGTTAAAAGGAACCTCTAGCTAGCCGACTCACTATAGGGATAATCGCCCTGAGCAAAGACC — lower, 1.46 ± 0.0736 log2FC
- CTCGAGGATATCAAGATCTGGCCTCGGCCCGTTAAAAGGAACCTCTAGCTAGCCGACTCACTATAGGGATAATCGCCCTGAGCAAAGACC — higher, 2.37 ± 0.0792 log2FC
- CTCGAGGATATCAAGATCTGGCCTCGGCCTTTTAGTAGGAACCTCTAGCTAGCCGACTCACTATAGGGATAATCGCCCTGAGCAAAGACC — lower, 1.19 ± 0.0808 log2FC
- CTCGAGGATATCAAGATCTGGCCTCGGCCTTTTATTTGGAACCTCTAGCTAGCCGACTCACTATAGGGATAATCGCCCTGAGCAAAGACC — higher, 2.69 ± 0.0648 log2FC
- CTCGAGGATATCAAGATCTGGCCTCGGCATTTTAGCTGGAACCTCTAGCTAGCCGACTCACTATAGGGATAATCGCCCTGAGCAAAGACC — lower, -0.225 ± 0.108 log2FC
- CTCGAGGATATCAAGATCTGGCCTCGGCGTTTTAACTGGAACCTCTAGCTAGCCGACTCACTATAGGGATAATCGCCCTGAGCAAAGACC — lower, 1.39 ± 0.0832 log2FC
- CTCGAGGATATCAAGATCTGGCCTCGGCAACATAAAAGGAACCTCTAGCTAGCCGACTCACTATAGGGATAATCGCCCTGAGCAAAGACC — lower, 1.52 ± 0.0783 log2FC
- CTCGAGGATATCAAGATCTGGCCTCGGCATTTTATCGGGAACCTCTAGCTAGCCGACTCACTATAGGGATAATCGCCCTGAGCAAAGACC — lower, 1.85 ± 0.0758 log2FC
- CTCGAGGATATCAAGATCTGGCCTCGGCTTTTTACGAGGAACCTCTAGCTAGCCGACTCACTATAGGGATAATCGCCCTGAGCAAAGACC — higher, 3.37 ± 0.0866 log2FC
- CTCGAGGATATCAAGATCTGGCCTCGGCTGCATAAAAGGAACCTCTAGCTAGCCGACTCACTATAGGGATAATCGCCCTGAGCAAAGACC — lower, 1.39 ± 0.0891 log2FC
- CTCGAGGATATCAAGATCTGGCCTCGGCGTTTTATTAGGAACCTCTAGCTAGCCGACTCACTATAGGGATAATCGCCCTGAGCAAAGACC — higher, 3.19 ± 0.0762 log2FC
